Parameters in all cases: scale not given: direction of the effect not stated beside the values
For experiment [1], the target named is Protein translocase subunit SecA (Escherichia coli (strain K12)) (UniProt P10408). The experiment in a line: Assay to Identify E. coli SecA ATPase Inhibitors. The conditions noted are these: 30 µM. In kind it is functional.
Experiment [2] deals with T1, Ubiquitin-activating enzyme e1, putative (Leishmania donovani (strain BPK282A1)) (UniProt E9BSI1).
T1 sequence (whole entry): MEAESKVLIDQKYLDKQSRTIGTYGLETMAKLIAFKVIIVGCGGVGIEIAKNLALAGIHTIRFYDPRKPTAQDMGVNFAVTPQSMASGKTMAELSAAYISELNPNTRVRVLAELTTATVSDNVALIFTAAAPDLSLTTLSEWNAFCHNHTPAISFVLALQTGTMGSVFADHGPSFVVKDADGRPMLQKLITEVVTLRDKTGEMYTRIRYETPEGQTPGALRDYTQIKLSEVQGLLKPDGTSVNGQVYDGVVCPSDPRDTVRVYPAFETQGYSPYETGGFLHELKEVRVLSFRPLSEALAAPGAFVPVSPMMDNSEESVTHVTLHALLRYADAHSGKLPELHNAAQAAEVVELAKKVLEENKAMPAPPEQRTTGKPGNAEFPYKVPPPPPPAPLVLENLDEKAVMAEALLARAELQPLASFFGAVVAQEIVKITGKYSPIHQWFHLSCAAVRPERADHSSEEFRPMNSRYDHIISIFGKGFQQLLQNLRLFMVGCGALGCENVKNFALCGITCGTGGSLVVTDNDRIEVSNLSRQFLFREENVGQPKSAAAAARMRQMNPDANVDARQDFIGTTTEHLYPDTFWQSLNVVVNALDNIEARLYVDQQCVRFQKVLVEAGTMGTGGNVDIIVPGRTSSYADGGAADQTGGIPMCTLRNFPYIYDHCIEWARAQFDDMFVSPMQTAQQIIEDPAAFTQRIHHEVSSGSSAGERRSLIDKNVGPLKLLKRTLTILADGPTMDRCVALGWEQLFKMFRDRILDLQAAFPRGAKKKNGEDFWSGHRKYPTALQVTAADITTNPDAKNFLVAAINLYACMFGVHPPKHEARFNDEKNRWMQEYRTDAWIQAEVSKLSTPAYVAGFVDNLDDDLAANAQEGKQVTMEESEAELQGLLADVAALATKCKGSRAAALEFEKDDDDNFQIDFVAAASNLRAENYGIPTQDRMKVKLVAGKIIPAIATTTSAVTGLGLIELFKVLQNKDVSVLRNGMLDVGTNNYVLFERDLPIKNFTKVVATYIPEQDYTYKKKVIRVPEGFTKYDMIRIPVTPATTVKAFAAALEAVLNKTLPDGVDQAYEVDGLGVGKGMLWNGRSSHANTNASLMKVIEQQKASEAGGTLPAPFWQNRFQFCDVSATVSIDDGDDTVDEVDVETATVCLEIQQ
The experiment in a line: Leishmania donovani Ubiquitin Activating Enzyme (LdE1). In kind it is functional. The conditions noted are these: 30 µM.

Experiment [3] deals with AMP-activated protein kinase, AMPK (Homo sapiens) (UniProt P54646+O43741+P54619+Q9UGJ0+Q9Y478+Q13131+Q9UGI9). The experiment in a line: AMP-dependent Kinase enzyme assay. An in vitro enzyme assay that detects ADP turnover that is directly proportional to AMPK activity. This uses naive AMPK that is activated during the assay with MK-8722. The class given is functional. As to conditions: 30 µM.

For experiment [4], the target named is Sialic acid-binding Ig-like lectin 9 (Homo sapiens) (UniProt Q9Y336). Kind of experiment: Hs-Siglec9 ALPHAscreen SOP 20170721. As to conditions: 10 µM.
Chain of Sialic acid-binding Ig-like lectin 9 (Homo sapiens) (Q9Y336 whole entry): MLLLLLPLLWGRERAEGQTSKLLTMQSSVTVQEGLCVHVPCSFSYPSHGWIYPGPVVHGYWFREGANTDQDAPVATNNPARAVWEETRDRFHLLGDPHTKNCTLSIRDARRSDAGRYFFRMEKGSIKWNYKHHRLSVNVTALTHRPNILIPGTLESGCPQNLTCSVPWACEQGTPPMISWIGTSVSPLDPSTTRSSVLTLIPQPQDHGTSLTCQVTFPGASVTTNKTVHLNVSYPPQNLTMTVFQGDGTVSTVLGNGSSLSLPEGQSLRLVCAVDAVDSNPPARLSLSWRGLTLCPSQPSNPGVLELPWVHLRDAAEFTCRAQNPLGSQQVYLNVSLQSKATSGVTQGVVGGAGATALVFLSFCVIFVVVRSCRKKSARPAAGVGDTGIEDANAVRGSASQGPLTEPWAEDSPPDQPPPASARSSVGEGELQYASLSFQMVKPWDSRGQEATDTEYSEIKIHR
Experiment [5] relates to Trypanosoma cruzi. Kind of experiment: Trypanosoma cruzi phosphomannomutase and mannose-1-phosphate guanylyltransferase assay. The class given is functional. As to conditions: 10 µM.
The target of experiment [6] is T2, Arginase-2, mitochondrial (Homo sapiens) (UniProt P78540).
T2 sequence (whole entry): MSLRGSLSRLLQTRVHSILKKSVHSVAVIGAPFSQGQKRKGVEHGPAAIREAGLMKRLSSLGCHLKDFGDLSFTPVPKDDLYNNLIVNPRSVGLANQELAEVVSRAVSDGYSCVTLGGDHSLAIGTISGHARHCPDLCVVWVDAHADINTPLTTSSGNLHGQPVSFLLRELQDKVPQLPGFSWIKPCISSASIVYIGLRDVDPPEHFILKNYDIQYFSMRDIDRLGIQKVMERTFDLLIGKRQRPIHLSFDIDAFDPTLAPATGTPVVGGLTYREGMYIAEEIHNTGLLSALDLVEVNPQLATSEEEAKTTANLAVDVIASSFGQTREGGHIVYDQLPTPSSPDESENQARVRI
Kind of experiment: in vitro enzyme assay to detect the production of urea directly proportional to the activity of Arginase II. Note: in the data most compounds retested in dose-response had high values. In kind it is functional. As to conditions: 33.3 µM.

For experiment [7], the target named is T3, Proteasome subunit beta (Trypanosoma cruzi) (UniProt O96673).
T3 sequence (whole entry): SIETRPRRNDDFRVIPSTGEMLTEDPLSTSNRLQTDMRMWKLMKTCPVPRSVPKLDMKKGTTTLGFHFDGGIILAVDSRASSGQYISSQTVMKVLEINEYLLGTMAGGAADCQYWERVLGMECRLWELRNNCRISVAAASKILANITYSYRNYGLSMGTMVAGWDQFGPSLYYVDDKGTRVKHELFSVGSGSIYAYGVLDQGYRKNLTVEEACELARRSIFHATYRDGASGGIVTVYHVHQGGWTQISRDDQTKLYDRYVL
Kind of experiment: Trypanosoma cruzi proteasome chymotrypsin-like activity (TcProtChymo) assay. Note: in the data most compounds retested in dose-response had high values. The class given is functional. The conditions noted are these: 9.37 µM.

For experiment [8], the species on record is Homo sapiens. Kind of experiment: To identify inhibition of the IFN signalling (Jak-Stat) pathway via expression of an eGFP reporter gene under the control of an IFN-stimulated response element (ISRE) containing MxA promoter. The class given is functional. As to conditions: 30 µM. (In a reporter assay the amount or activity of a reporter protein is the signal.)

Experiment [9] concerns the target T4, Tyrosyl-tRNA synthetase, putative (Trypanosoma cruzi (strain CL Brener)) (UniProt Q4DSP6).
T4 sequence (whole entry): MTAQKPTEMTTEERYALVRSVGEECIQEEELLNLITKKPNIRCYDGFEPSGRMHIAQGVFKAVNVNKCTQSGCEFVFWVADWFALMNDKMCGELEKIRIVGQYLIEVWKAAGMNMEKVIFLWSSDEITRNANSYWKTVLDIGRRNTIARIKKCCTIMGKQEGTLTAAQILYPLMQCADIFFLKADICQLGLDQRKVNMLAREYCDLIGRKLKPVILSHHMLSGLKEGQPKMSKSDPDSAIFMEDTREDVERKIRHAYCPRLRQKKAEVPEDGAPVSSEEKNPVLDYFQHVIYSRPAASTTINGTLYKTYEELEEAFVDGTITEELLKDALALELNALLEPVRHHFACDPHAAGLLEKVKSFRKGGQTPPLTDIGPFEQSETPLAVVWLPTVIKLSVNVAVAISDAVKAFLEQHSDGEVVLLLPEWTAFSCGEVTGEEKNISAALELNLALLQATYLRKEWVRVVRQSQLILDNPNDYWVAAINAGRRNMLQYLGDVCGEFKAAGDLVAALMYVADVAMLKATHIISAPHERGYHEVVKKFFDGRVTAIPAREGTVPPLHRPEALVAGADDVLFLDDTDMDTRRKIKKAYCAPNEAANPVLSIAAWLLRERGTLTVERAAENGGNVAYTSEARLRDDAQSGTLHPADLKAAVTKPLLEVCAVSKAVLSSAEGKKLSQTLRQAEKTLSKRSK
Kind of experiment: Trypanosoma cruzi tyrosyl tRNA synthetase (TcYRS) _High Tyrosine SOP. Note: in the data most compounds retested in dose-response had high values. As to conditions: 30 µM. The class given is functional.

In experiment [10] the target is T4, Tyrosyl-tRNA synthetase, putative (Trypanosoma cruzi (strain CL Brener)). Kind of experiment: Trypanosoma cruzi tyrosyl tRNA synthetase (TcYRS) SOP. In kind it is functional. As to conditions: 30 µM.
Experiment [11] has as its target Chromo domain-containing protein 1 (Saccharomyces cerevisiae (strain ATCC 204508 / S288c) (Baker's yeast)) (UniProt P32657). The experiment in a line: ScCHD-1 Enzyme Inhibition Assay. Note: in the data most compounds retested in dose-response had high values. The conditions noted are these: 30 µM. In kind it is functional.

For some of these results: Entries with a potency or affinity are not part of this list.

Chain of Chromo domain-containing protein 1 (Saccharomyces cerevisiae (strain ATCC 204508 / S288c) (Baker's yeast)) (P32657 whole entry, the tested form may be a part): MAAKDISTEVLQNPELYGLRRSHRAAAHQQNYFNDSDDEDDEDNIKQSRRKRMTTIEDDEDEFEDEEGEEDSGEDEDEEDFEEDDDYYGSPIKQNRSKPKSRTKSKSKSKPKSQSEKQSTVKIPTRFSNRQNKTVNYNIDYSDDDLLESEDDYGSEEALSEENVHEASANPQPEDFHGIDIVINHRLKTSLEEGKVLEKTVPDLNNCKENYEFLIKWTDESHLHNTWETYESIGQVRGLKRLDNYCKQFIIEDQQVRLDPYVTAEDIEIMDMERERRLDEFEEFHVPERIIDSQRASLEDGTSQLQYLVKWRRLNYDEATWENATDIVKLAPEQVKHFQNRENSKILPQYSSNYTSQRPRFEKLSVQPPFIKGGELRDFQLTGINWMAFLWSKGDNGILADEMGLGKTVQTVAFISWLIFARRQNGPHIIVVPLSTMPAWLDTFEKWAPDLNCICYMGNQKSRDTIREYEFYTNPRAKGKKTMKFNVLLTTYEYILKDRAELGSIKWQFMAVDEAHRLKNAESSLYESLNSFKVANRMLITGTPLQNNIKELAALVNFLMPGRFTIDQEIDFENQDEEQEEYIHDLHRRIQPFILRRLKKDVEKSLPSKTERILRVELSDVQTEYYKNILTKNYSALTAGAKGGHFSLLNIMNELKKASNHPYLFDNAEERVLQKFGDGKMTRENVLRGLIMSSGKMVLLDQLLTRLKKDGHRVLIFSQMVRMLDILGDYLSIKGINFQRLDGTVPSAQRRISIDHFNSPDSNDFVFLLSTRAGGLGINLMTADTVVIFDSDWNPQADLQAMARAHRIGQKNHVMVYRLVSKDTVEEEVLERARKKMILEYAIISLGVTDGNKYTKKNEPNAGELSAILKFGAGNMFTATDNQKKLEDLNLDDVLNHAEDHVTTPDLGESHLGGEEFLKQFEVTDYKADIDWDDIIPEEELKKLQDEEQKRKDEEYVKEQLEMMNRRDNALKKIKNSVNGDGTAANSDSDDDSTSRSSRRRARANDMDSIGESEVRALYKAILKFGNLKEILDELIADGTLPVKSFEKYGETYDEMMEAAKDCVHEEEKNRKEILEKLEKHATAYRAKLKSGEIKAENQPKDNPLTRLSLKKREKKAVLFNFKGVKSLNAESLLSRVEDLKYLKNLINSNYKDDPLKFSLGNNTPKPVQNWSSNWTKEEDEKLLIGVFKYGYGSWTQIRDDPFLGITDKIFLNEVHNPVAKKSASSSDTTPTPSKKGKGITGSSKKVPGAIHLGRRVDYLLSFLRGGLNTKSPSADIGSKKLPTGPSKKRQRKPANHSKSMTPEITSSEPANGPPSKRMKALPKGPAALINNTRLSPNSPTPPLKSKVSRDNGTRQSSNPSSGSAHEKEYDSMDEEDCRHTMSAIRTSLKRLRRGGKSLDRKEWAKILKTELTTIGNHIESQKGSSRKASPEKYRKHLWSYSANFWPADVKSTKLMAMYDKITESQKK
Chain of Protein translocase subunit SecA (Escherichia coli (strain K12)) (P10408 whole entry): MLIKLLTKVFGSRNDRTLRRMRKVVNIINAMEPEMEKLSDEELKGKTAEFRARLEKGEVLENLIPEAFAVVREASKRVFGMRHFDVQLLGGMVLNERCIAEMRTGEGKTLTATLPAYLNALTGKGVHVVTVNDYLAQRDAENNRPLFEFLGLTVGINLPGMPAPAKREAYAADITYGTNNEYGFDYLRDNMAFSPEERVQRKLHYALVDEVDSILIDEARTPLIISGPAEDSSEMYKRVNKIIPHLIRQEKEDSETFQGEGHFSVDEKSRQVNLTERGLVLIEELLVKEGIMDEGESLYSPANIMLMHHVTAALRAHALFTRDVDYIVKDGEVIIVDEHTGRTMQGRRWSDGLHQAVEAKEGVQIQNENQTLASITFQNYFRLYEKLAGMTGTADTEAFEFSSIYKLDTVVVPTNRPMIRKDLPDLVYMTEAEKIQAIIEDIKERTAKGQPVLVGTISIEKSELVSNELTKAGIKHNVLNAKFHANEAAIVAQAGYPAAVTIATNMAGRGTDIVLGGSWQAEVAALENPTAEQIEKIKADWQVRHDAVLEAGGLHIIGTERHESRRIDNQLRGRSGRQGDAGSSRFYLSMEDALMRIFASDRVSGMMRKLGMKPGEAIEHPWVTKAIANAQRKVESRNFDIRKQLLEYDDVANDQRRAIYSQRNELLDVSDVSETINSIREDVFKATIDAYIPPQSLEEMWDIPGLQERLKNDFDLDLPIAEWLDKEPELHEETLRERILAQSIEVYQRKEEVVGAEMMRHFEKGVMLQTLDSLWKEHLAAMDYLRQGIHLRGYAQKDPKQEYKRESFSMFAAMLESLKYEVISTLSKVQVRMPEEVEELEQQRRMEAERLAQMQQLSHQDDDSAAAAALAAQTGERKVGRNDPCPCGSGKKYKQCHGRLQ

Consider `O=C1CCC2(CCN(Cc3nccs3)CC2)N1Cc1ccccc1`, for which the Percent Effect in experiment [1] was -0.659%; in [2], 5.33%; in experiment [3] it was 5.45%; in [4], 1.02%; in experiment [5], -5.91%; in experiment [6] it was 3.03%. Moreover, the Percent Effect in [7] is 10.8%; in [8], 5.84%; in [9], 5.32%; in [10], 11.5%; in experiment [11], -0.585%.

With `Fc1cnc(N2CCC3(COCc4cnc(NCC5CC5)nc43)C2)nc1` (stereo unspecified), the Percent Effect was 2.14% in [1]; -2.74% in experiment [2]; 27.5% in [3]; 4.49% in [4]; -1.59% in [5]; 2.4% in experiment [6]. Moreover, the Percent Effect was 4.88% in experiment [7]; -6.32% in [8]; 1.04% in experiment [9]; 3.7% in [10]; 2.6% in [11].

Regarding `O=C1c2cnc(N3CCOCC3)nc2CN1c1ccc2c(c1)OCO2`, the Percent Effect in experiment [1] was -4.88%; in experiment [2] it was 7.79%; in experiment [3] it was 1.53%; in [4], 6.09%; in [5] it was 2.26%; in experiment [6], -5.52%. Moreover, the Percent Effect is 14.5% in experiment [7]; -11.1% in [8]; 9.68% in experiment [9]; 21% in experiment [10]; 0.201% in experiment [11].

`CSc1ccc(C(CN)N2CCc3sccc3C2)cc1` (stereo unspecified): the Percent Effect was 0.534% in [1]; -15.8% in [2]; -4.11% in [3]; -9.22% in experiment [4]; 3.6% in [5]; -5.92% in experiment [6]. Also, the Percent Effect in [7] worked out at 6.42%; in [8] it was 39.7%; in [9], 17%; in experiment [10] it was 28.6%; in [11], 1.73%.

For `Fc1cccc(-c2nc(CN3CCCCC3Cn3cncn3)co2)c1` (stereo unspecified), the Percent Effect was -2.29% in experiment [1]; 7.59% in experiment [2]; 1.61% in experiment [3]; 1.08% in experiment [4]; 7.65% in experiment [5]; 1.52% in experiment [6]. In addition, the Percent Effect in [7] was 1.72%; in experiment [8], -27.5%; in [9] it was 3.45%; in experiment [10], 13.9%; in experiment [11], -6.86%.

Consider `Cn1cnnc1C1CCCN(C(=O)NCCOc2ccccc2)C1` (stereo unspecified), for which the Percent Effect in experiment [1] is -3.04%; in experiment [2], 23.4%; in [3], 1.73%; in experiment [4], -22.3%; in [5], 4.8%; in experiment [6], -1.47%. The Percent Effect in experiment [7] is 15.9%; in experiment [8] it was 16.1%; in experiment [9] it was 5.71%; in [10], 21.2%; in [11] it was -12%.

As to `COc1cccc(OCC2CCCN(C3CCN(C(C)=O)CC3)C2)c1` (stereo unspecified), the Percent Effect in experiment [1] is -0.921%; in [2], 5.41%; in experiment [3], 0.304%; in [4], -4.78%; in [5], -3.67%; in experiment [6], 1.43%. The Percent Effect in experiment [7] was 18.4%; in experiment [8], -5.82%; in experiment [9], 4.76%; in [10], 12.2%; in [11], -2.6%.

Take `CNC(=O)COc1ccc(CNCc2ccc(F)cc2F)cc1`: the Percent Effect was -3.24% in [1]; 6.94% in experiment [2]; 7.47% in [3]; -14.2% in experiment [4]; -5.93% in experiment [5]; -1.32% in [6]. The Percent Effect is 18.6% in experiment [7]; 6.07% in [8]; 4.21% in experiment [9]; 5.13% in experiment [10]; -3.63% in experiment [11].

Consider `Cc1cccc(NC2CCN(C(=O)Nc3cc(C)on3)CC2)n1`, for which the Percent Effect in experiment [1] was -3.9%; in experiment [2] it was 12.7%; in experiment [3], -3.67%; in experiment [4] it was 8.79%; in [5], 5.57%; in experiment [6], 0.76%. For the same compound, the Percent Effect in experiment [7] was 1.39%; in experiment [8] it was -22.6%; in [9] it was 4.43%; in experiment [10] it was 16.5%; in [11] it was -8.82%.

Turning to `CC(NC(=O)CCCOc1ccccc1)c1nnc2n1CCCCC2` (stereo unspecified), the Percent Effect in [1] is -4.14%; in [2], 13.5%; in [3], -5.88%; in [4], -2.77%; in experiment [5], 0.0943%; in [6], -5.21%. Further, the Percent Effect was 11.3% in experiment [7]; 16.3% in [8]; 5.42% in [9]; 13.6% in experiment [10]; -4.16% in [11].

`O=C(CC1CC1)N1CCn2cc(Cn3cncn3)nc2C1`: the Percent Effect in experiment [1] was -2.33%; in experiment [2], 10.4%; in [3], 4.72%; in experiment [4], 3.11%; in [5], -4.04%; in experiment [6], -13.6%. For the same compound, the Percent Effect in experiment [7] was 10.8%; in [8] it was 2.39%; in [9], 3.17%; in [10] it was 11.5%; in experiment [11], -6.64%.
